# Screens: PubChem, National Center for Advancing Translational Sciences (NCATS)
# ALDH1A1 block: inhibitors of human aldehyde dehydrogenase 1A1; actives 7.3% (n = 220,000); Purified ALDH1A1, NADH fluorescence, propionaldehyde substrate; Potency, µM (titrated, usually from 75.3 µM), for inactives: at the highest dose activity, negative = inhibition, actives largely listed as inhibitors; active = well fitted inhibition curve with a large enough effect, not every such curve was filed as active; inconclusive = small, poorly fitted or top-dose-only effect, or another doubt; inactive = no such curve, though single readings can be large or run the other way;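 also: plate controls were no enzyme wells and a reference inhibitor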
# Target sequence (P00352 whole entry, looked up): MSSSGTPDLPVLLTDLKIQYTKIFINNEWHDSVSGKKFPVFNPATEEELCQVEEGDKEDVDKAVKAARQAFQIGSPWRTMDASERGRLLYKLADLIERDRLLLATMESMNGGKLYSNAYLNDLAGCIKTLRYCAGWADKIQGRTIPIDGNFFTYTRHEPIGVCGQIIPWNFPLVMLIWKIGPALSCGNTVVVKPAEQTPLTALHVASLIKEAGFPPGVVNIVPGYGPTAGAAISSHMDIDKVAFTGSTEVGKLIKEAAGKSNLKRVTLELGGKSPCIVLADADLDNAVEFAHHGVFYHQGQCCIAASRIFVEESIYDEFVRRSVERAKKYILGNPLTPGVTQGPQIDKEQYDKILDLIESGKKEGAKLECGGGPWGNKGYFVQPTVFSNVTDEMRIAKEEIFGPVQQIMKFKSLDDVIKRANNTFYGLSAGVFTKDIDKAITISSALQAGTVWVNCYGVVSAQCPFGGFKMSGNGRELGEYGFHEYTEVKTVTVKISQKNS
# KinaseGlo FLuc: blocks Kinase-Glo luciferase, a counter-screen artifact; AID 1379; Potency, µM (top dose mostly 38.3 µM), inactives show top-dose activity change, negative = inhibition, hits mostly inhibitors; Kinase-Glo luciferase, ATP luminescence, 8 min; actives 0.28% (n = 200,000); also: % is scaled to controls: 0 for no effect and ±100 for the full control effect; nearly all actives have a fitted effect of over 60% in size
#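 Recombinant Kinase-Glo luciferase, 10 uM ATP (linear range), luciferin; imidazole pH 7.2 / KCl / MgCl2 / Tween / BSA buffer; 8 min RT; luminescence.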
# Lamin A splicing: changes lamin A minigene splicing in HeLa cells; actives 0.01% (n = 200,000); HeLa LMNA splicing GFP/RFP minigene ratio, 48 h; AID 1487; Potency, µM (top dose mostly 46.1 µM), for inactives: top-dose ratio change, negative = inhibition, actives largely listed as inhibitors; active = well fitted inhibition curve with a large enough effect in the signal ratio, with a control signal flat, not every such curve was filed as active; inconclusive = small, poorly fitted or top-dose-only effect, or effect the other way, or a change in a side signal; the % refers to the signal ratio; also: % is scaled to controls: 0 for no effect and ±100 for the full control effect
#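 Read-out is the ratio of GFP to DsRed2 object intensity, acquired by 488 nm laser-scanning cytometry on HeLa lamin A-EGFP minigene reporter cells. Compound incubation 48 hrs at 37 °C in Opti-MEM with 2% FBS; DMSO 0.5% final.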
# HttQ103 aggreg: mutant huntingtin aggregation inhibition; PC12 HttQ103-GFP aggregates, Acumen cytometry, 40 h; Potency, µM (top dose mostly 46.1 µM), inactives show at the highest dose activity change, negative = inhibition, actives largely listed as inhibitors; actives 1.1% (n = 220,000); AID 1688; also: % is scaled to controls: 0 for no effect and ±100 for the full control effect; nearly all actives have a fitted effect of over 60% in size
#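 PC12 cells stably carrying ecdysone-inducible HTT exon 1 Q103–GFP were induced with tebufenozide (100 nM final) and treated with library compounds in titration. GFP aggregates in lysates were counted by laser scanning cytometry.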
# HPGD block: HPGD (human) dehydrogenase inhibition; purified HPGD, NADH fluorescence kinetic, PGE2 substrate; AID 894; Potency, µM, for the others: top-dose activity change, negative = inhibition, actives largely listed as inhibitors; actives 4.3% (n = 150,000); active = well fitted inhibition curve with a large enough effect, not every such curve was filed as active; inconclusive = small, poorly fitted or top-dose-only effect, or another doubt; inactive = no such curve, though single readings can be large or run the other way; also: % is scaled to controls: 0 for no effect and ±100 for the full control effect
# Target sequence (P15428 whole entry, looked up): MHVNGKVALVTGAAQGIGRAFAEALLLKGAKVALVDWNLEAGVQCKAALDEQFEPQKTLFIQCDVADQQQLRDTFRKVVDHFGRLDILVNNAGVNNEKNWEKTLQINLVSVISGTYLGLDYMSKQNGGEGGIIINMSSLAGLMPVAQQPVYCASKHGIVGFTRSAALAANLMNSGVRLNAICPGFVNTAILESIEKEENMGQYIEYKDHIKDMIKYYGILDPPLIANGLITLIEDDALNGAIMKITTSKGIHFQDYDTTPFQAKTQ
#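 20 nM HPGD preincubated 15 min at room temperature with compound in 50 mM Tris-HCl pH 8, 0.01% Tween 20. Started with 1 mM NAD+ and 30 uM prostaglandin E2; NADH fluorescence (360/450 nm) read 5 times over 30-s intervals, last minus first.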
# HTT cytoprotect: protects HTT-Q103 PC12 cells, measured by ATP; PC12 HTT-Q103 induced, cytoprotection, ATP luminescence, 40 h; Potency, µM (highest dose often 56.4 µM), for inactives: cytoprotection (ATP increase), hits mostly activators; actives 0.14% (n = 230,000); also: % of control where 0% means no effect; nearly all actives have a fitted effect of over 45% in size
#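 ATP quantification (ATPlite) reports survival of PC12 cells in which tebufenozide, 100 nM final, switches on Htt exon 1 with 103 glutamines linked to GFP; compounds are titrated.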
# Starred values were filed as active, the others as inactive; u = inconclusive; x = not tested or not shown; ! = a repeat was not active; [ ] = remark or other dose. Shown are actives, neighbours in structure and some others; about 9% of the full set was active somewhere. Unless noted, calls follow the shape of the dose curve; as a rule, active = well fitted curve in the direction sought with a large enough effect; inconclusive = small, poorly fitted or top-dose-only effect, or another doubt; inactive = no such curve, though single readings can be large; an effect the other way counts as inactive or inconclusive. Potency is read from the fitted curve at half-maximal effect.
SMILES,ALDH1A1 block,KinaseGlo FLuc,Lamin A splicing,HttQ103 aggreg,HPGD block,HTT cytoprotect
O=C(COC(=O)c1ccc([N+](=O)[O-])s1)Nc1ncc(C(F)(F)F)cc1Cl,18µM*,-1%,2%,-1%,-27%,22%[1.9 µM]
CC1C/C(=N\NC(=O)c2ccc([N+](=O)[O-])cc2)CC(C)(C)C1 (centres undefined),x,x,x,21%[9.22 µM],x,9%[10 µM]
N#Cc1c(Cl)nsc1NC(=O)c1ccccc1,u,2%,x,4µM*,x,-108%
CN=CC1=C(O)CC(C)(C)CC1=O,0%,5%,3%,20%,-7%,-16%[0.074 µM]
CC(=O)Nc1cccc(C2=CC(c3ccco3)n3ncnc3N2)c1 (centres undefined),u,-1%,-23%[46 µM],4%,x,-63%
Cc1ccc(S(=O)(=O)N2CCC(=O)N(CCOC(=O)Nc3ccccc3C)CC2)cc1,5%,1%,5%,1%,-10%,x
CC(C)(C)c1ccc(C(=O)NNc2ccc(F)cc2F)cc1,x,x,x,5%[9.22 µM],x,-7%[10 µM]
O=c1nc2s/c(=C\c3ccco3)c(=O)n2nc1Cc1ccc(F)cc1,-14%,1%,4%,6%,-29%,-5%[0.074 µM]
COc1cc(CNCCc2c[nH]c3ccccc23)ccc1OCc1ccccc1F,9%,-4%,11%,-12%,-6%,-106%
Cc1cccc(/C(N)=N/OC(=O)c2cccs2)c1,-4%,2.5µM*,2%[0.0737 µM],-5%,20µM*,13%
COc1cc(/C=N/NS(=O)(=O)c2ccc(C(C)(C)C)cc2)cc([N+](=O)[O-])c1O,7.9µM*,x,x,-3%[9.22 µM],x,-15%[10 µM]
CC(=O)c1cccc(NC(=S)NC(=O)c2ccc(Cl)cc2)c1,25µM*,1%,u,-12%,-21%,-14%[10 µM]
CC1CC(N(C(=O)c2ccc(Cl)cc2)c2ccccc2)c2ccccc2N1C(=O)c1ccco1 (centres undefined),2%,14%,u,u,-6%,36%[10 µM]
CCOC(=O)c1cnc(-n2nc(C)cc2C)nc1Nc1ccc(C)cc1,0%,2%,-5%,6%,-3%,28%[10 µM]
CCc1ccc(C2CC(=O)N3CN(c4ccccc4)CSC3=C2C#N)cc1 (centres undefined),10µM*,-4%,2%,-1%,7.9µM*,-19%
Clc1ccccc1-c1nn2c(Cn3cnc4ccccc43)nnc2s1,20µM*,0%,-6%,-12%,14µM*,-25%[0.074 µM]
O=c1oc2ccccc2c(NCc2ccccc2F)c1[N+](=O)[O-],1.1µM*,2%,-7%,-6%,16µM*,10%[10 µM]
N#CCSc1nc(Nc2ccc3c(c2)OCO3)c2ccccc2n1,-10%,1%,u,25µM*,u,-36%
CCN(CC)Cc1nc2c(c(=O)[nH]1)C1(CCCCC1)Cc1ccccc1-2,25µM*,1%,-8%,14%,-2%,11%[10 µM]
S=c1[nH]nc(-c2ccncc2)n1/N=C/C=C/c1ccccc1,x,x,x,-14%[9.22 µM],x,-9%[10 µM]
COc1cccc(-c2nnc3sc(-c4ccccc4)nn23)c1,5%,3%,1%,-22%,-25%,-20%
CCOc1ccc(N=Nc2c(=O)[nH]n3c(C)cc(C)nc23)cc1,1%,-25%,7%,-30%,-19%,0%[10 µM]
CCCc1ccc(Oc2c(-c3ccc(O)c(C)c3O)n[nH]c2C)cc1,1%,3%,u,u,-9%,-31%
Cc1nc(N2CCC(C)CC2)c2c(C)c(C(=O)O)sc2n1,-7%,-3%,17%,u,20µM*,-15%[1.9 µM]
O=C1/C(=C/c2ccc(O)c(O)c2)SC(=S)N1Nc1ccccc1,u,x,x,u,x,4%
SMILES,ALDH1A1 block,KinaseGlo FLuc,Lamin A splicing,HttQ103 aggreg,HPGD block,HTT cytoprotect
COc1ccccc1-c1cc(-c2cc(Cl)ccc2O)n[nH]1,u,-3%,-5%,-5%,-19%,-12%
COc1ccc(C(=O)NNC(=O)Nc2ccc(Cl)cc2)cc1,-1%,0%,x,8%,x,x
c1ccc(-c2nnc(-c3ccccn3)nc2NC2CCCCC2)cc1,4%,-7%,u,3.5µM*,-5%,-38%[10 µM]
COc1ccc(S(=O)(=O)NC(CC(=O)NCCc2ccc(OC)c(OC)c2)c2ccco2)cc1 (centres undefined),13µM*,-1%,-13%,-3%,-6%,2%[10 µM]
N#C/C(=C(/O)c1ccc([N+](=O)[O-])cc1)c1nnc2n1CCCCC2,u,4%,-16%[46 µM],32%,x,-18%
O=C(CSc1nc2[nH]ncc2c(=O)n1-c1ccccc1)c1ccc2c(c1)OCCO2,0.32µM*,-5%,u,-32%,0%,-23%
CCCn1nnc(NC(=O)c2ccc(Cl)cc2Cl)n1,u,-15%,8%,-7%,-22%,-53%[10 µM]
CCN1CCN(C(=O)c2cc(COc3ccc4ncccc4c3)on2)CC1,-7%,-1%,18%[46 µM],x,x,x
CCOC(=O)c1c(NC(=O)c2cccnc2)sc(C(C)=O)c1C,u,3%,-7%,-13%,13µM*,8%[10 µM]
O=C1/C(=C\c2ccco2)SC(=S)N1C1CCS(=O)(=O)C1 (centres undefined),22µM*,x,x,6%[9.22 µM],x,6%[10 µM]
O=C(c1ccc(-n2c(SCc3cccc(F)c3)nc3ccccc3c2=O)cc1)N1CCOCC1,0.32µM*,0%,0%,2%,-13%,-3%[10 µM]
CC(C)(C)Nc1nc(OCC#N)nc(N2CCCCC2)n1,18µM*,4%,x,-8%[9.22 µM],x,-16%[10 µM]
CCOC(=O)NC1(Nc2ccc(Cl)cn2)Oc2ccccc2O1,13µM*,3%,u,3%[9.22 µM],-9%,-66%[4.97 µM]
CCCCN(c1ccccc1)S(=O)(=O)N(C)C,6%,-3%,u,7%,x,7%[10 µM]
CCC(=O)N1CCc2cc(S(=O)(=O)CCC(=O)NCc3ccco3)ccc21,5%,1%,x,-12%,x,-17%
O=C(NC(=S)Nc1nc2c(s1)CSc1ccccc1-2)c1ccccc1,u,-2%,-21%,u,20µM*,-73%
CC(C)Oc1ccc(C(=O)CCN2CCCCC2)cc1,0.071µM*,-2%,-19%,u,-11%,6%[1.9 µM]
COCCCn1c(SCC(=O)n2c(C)c(C)c3ccccc32)nnc1-c1ccoc1C,25µM*,0%,-11%,-4%,-11%,-21%[10 µM]
COC(=O)c1c(NC(=O)Cn2cnc([N+](=O)[O-])n2)sc2c1CCC(C)C2 (centres undefined),-8%,-4%,-3%,11%,11µM*,-26%[10 µM]
